# Results from PubChem BioAssay AID2315 (National Center for Advancing Translational Sciences (NCATS), 2010).
# The campaign covered roughly 290,000 compounds. About 27,000 (9.3%) were called active. Cut-off read from the data, not from the text of the source: active = inhibition mostly above about 28% (no sharp cut-off); inactive = mostly below about 43%. The sample as a whole holds a higher share of actives than the screen did.
# Test: A qHTS for Small Molecule Inhibitors of Shiga Toxin; note: 0% is about no effect
# Settings: Vero cells, Shiga toxin protein synthesis inhibition reporter; at 38.7 µM, hits give high values
row,Structure (SMILES),inhibition
1,O=C(Nn1cnc2ccccc2c1=O)c1ccc([N+](=O)[O-])cc1Cl,-11.9% (inactive)
2,Cc1cc(C)cc(NC(=O)CSc2ccccc2)c1,29.4% (inactive)
3,CCOc1ccc(NC(=O)C(C)N2C(=O)c3ccccc3C2=O)cc1 (stereo unspecified),-15.9% (inactive)
4,COc1ccc(C2=NN(C(C)=O)C(c3ccccc3)C2)cc1 (stereo unspecified),26.2% (active)
5,Cc1cccc(C)c1NC(=O)CSc1nc2c([nH]1)c(=O)n(C)c(=O)n2C,-8.9% (inactive)
6,CN1C(=O)C2(OCCCO2)c2cc(Cl)ccc21,-14.7% (inactive)
7,CC(=O)N1c2ccc(S(=O)(=O)N3CCCC(C(=O)Nc4ccc(C)cc4C)C3)cc2CC1C (stereo unspecified),-2.6% (inactive)
8,O=C(NCc1cc(F)cc(C(F)(F)F)c1)C1CCC(=O)N(C2CCCC2)C1 (stereo unspecified),40.9% (inactive)
9,CCOC(=O)C1CCCN(C(=O)c2cncc(Br)c2)C1 (stereo unspecified),-10.3% (inactive)
10,O=C(Nc1cccc2ccccc12)N1CCC2(CC1)OCCO2,54.5% (active)
11,COC(=O)Cc1[nH]n(-c2nc3ccccc3s2)c(=O)c1C(C)=Nc1ccc(OC)cc1,38.9% (inactive)
12,O=C(Cc1cccc2ccccc12)Nc1ccc2oc(-c3ccccc3)nc2c1,74.8% (active)
13,CCS(=O)(=O)c1cc([N+](=O)[O-])c(Sc2ccccc2N)s1,101% (active)
14,NC(=O)c1ccc(N2CCOCC2)nc1,-13.6% (inactive)
15,CCCCN(CC)C(=O)C1CCCN(S(=O)(=O)c2cccc3nsnc23)C1 (stereo unspecified),-4.85% (inactive)
16,C/C(=N/OC(=O)c1cccc(C(F)(F)F)c1)c1cnccn1,-18.2% (inactive)
17,COC(=O)c1ccc(NC(=O)CSc2nc(N)c(NC(=O)c3ccc(Br)o3)c(=O)[nH]2)cc1,-12.8% (inactive)
18,CCC1Sc2ccc(S(=O)(=O)CCC(=O)NCc3cccs3)cc2NC1=O (stereo unspecified),-5.71% (inactive)
19,CN(C(=O)CCn1c(=S)oc2ccccc21)C1CCCCC1,-6.3% (inactive)
20,CSCc1cc(N(C)C)nc(SCc2ccc(Cl)cc2Cl)n1,-20.3% (inactive)
21,COc1ccc(NC(=O)NCCN2CCN(c3ccc(C)cc3)CC2)c(Cl)c1,-4.91% (inactive)
22,Cc1ccc(C)c(OCCC(=O)OCC(=O)N2CCN(c3ccccc3)CC2)c1,-5.02% (inactive)
23,O=C(O)c1ccc(N/N=C/c2cn(-c3ccccc3)nc2-c2cccs2)cc1,46.3% (inactive)
24,O=C(Nc1cnccn1)c1cccnc1,11% (inactive)

row,Structure (SMILES),inhibition
1,O=C(Nc1ccccc1)Nc1ccc(C(F)(F)F)cn1,53% (active)
2,O=C(/C=C/c1ccccc1[N+](=O)[O-])OC1CCCCC1=O (stereo unspecified),-5.74% (inactive)
3,CCSc1nsc(NC(=O)Nc2ccccc2OC)n1,27.4% (active)
4,CCCS(=O)(=O)Nc1ccc(-c2cn3c(n2)SCC3)cc1,27.3% (inactive)
5,COc1ccc(CCNC(=O)CN2C(=O)COc3ccc(S(=O)(=O)N4CCCC4)cc32)cc1OC,22.2% (inactive)
6,O=c1c(-c2ccccc2)coc2cc(O)ccc12,93% (active)
7,Cn1cc([N+](=O)[O-])c(C(=O)Nc2ccc3c(c2)OCCO3)n1,53.6% (active)
8,CNC(=S)N/N=C1\C2CN3CCN(C2)CC1(c1ccccc1)C3,14% (inactive)
9,O=C(Nc1ccccc1N1CCOCC1)c1ccc(OCc2cscn2)cc1,3.77% (inactive)
10,COc1ccc(COCC(O)CN2CCC(C(N)=O)CC2)cc1 (stereo unspecified),18.1% (inactive)
11,Cc1cc(C)c(OCCN2CC(C)OC(C)C2)c(Br)c1 (stereo unspecified),14.6% (inactive)
12,CC(O)c1cccc(NC(=O)Cc2cccc3ccccc23)c1 (stereo unspecified),0.246% (inactive)
13,COc1ccc(C2=NN(C(=O)CCC(=O)O)C(c3cccs3)C2)cc1OC (stereo unspecified),-6.96% (inactive)
14,CCC(C)c1ccc(NC(=S)NCc2ccccn2)cc1 (stereo unspecified),56.9% (active)
15,COc1ccc(N2CCN(C(C)=C3C(=O)c4ccccc4C3=O)CC2)cc1,66.2% (active)
16,COc1cccc(/C=N/NC(=O)c2[nH]nc3c2CCc2ccccc2-3)c1O,12.7% (inactive)
17,CN(C(=O)COc1ccccc1)c1nnc(-c2ccncc2)s1,3.11% (inactive)
18,O=C(N/N=C/c1cccc(OC(=O)c2ccc([N+](=O)[O-])cc2)c1)c1cccnc1,-3.03% (inactive)
19,COc1cc(C(=O)NN(CCC#N)C2=NS(=O)(=O)c3ccccc32)cc(OC)c1OC,-7% (inactive)
20,COc1cccc(N2C(=O)CN(Cc3ccccc3)C2=S)c1,24.3% (inactive)
21,COc1ccc(C(=O)Nc2ccc(NC(=O)C(C)C)nc2)cc1,22.3% (inactive)
22,COc1ccc(NC(=O)CCCC2CCCCC2)c(OC)c1,72.3% (active)
23,CCC(C)NC(=O)C1c2ccccc2C(=O)N1Cc1ccccc1 (stereo unspecified),-8.49% (inactive)
24,Cn1nc(-c2ccccc2)c2cc([N+](=O)[O-])ccc21,-6.77% (inactive)

row,Structure (SMILES),inhibition
1,CC(C)C(=O)Nc1nnc(SCC(=O)N2C(C)CCCC2C)s1 (stereo unspecified),-4.35% (inactive)
2,COCCn1cnc2c1c(=O)n(Cc1ccc(Br)cc1)c(=O)n2Cc1ccccc1,15.6% (inactive)
3,COc1cccc(C(=O)NNC(=O)c2ccccc2Br)c1,-5.95% (inactive)
4,CCCCN1Cc2c(nc3cc(-c4ccccc4)[nH]n3c2=O)C1=O,2.49% (inactive)
5,Cc1nc2ccccc2c2oc(C(=O)NCC3CCCO3)cc12 (stereo unspecified),-16% (inactive)
6,CCOC(=O)c1c(-c2ccccc2)oc2cc(Br)c(O)cc12,-8.35% (inactive)
7,Cc1ccc(NC(=O)COc2ccc(/C=N\NC(=O)c3cccnc3)cc2)cc1C,11.2% (inactive)
8,COc1cccc(-c2cc(C(=O)N3CCN(c4ccccc4OC)CC3)no2)c1,-4.9% (inactive)
9,Cc1cccc(-n2c(O)c(C=NC34CN5CN(CN(C5)C3)C4)c(=O)[nH]c2=O)c1,19.9% (inactive)
10,O=C(CSc1nnc(CNC(=O)c2ccc(F)cc2)o1)Nc1ccc2c(c1)OCO2,-2.6% (inactive)
11,Fc1ccccc1OCCSc1nc2ccccc2o1,110% (active)
12,Cc1csc(NC(=O)CSc2nnc(-c3cccnc3)o2)n1,-20.1% (inactive)
13,CC(NC(=O)COc1cccnc1[N+](=O)[O-])c1ccc(Cl)cc1Cl (stereo unspecified),-9.36% (inactive)
14,CCOC(=O)N1CCN(Cc2nnc(-c3ccccc3Cl)o2)CC1,-5.19% (inactive)
15,CCOC(=O)N1CCN(S(=O)(=O)N2CCCC(C(=O)NCCCN3CCC(C)CC3)C2)CC1 (stereo unspecified),-4.12% (inactive)
16,COc1ccc(/C(N)=N/OC(=O)CCCc2ccccc2)cc1,89.8% (active)
17,COc1ccc(S(=O)(=O)NCCc2cc3ccc(C)c(C)c3[nH]c2=O)cc1,1.8% (inactive)
18,COc1cccc(NC(=O)COc2cc(C)cc3oc(=O)cc(C)c23)c1,-4.63% (inactive)
19,CC(=O)NCCC(=O)Nc1nc(C)c(Cc2ccc3c(c2)OCO3)s1,13.3% (inactive)
20,Cc1cccc(N2CCN(C(=O)c3cccc(N4C(=O)C5C6C=CC(C6)C5C4=O)c3)CC2)c1C (stereo unspecified),-9.11% (inactive)
21,Cc1ccc(OC(=O)c2c(C)nn(-c3ccccc3)c2C)cc1,66.5% (active)
22,Cc1cc(NC(=O)c2cc(-c3cccs3)on2)nn1Cc1ccc(Cl)cc1,9.37% (inactive)
23,Cc1cc(S(=O)(=O)NC2CCCC2)ccc1-n1cnnn1,-8.85% (inactive)
24,COc1ccccc1Oc1nc(-c2cccnc2)nc2ccccc12,10.4% (inactive)

row,Structure (SMILES),inhibition
1,COc1ccc(OC(C)C(=O)NCCc2nc3ccccc3[nH]2)cc1 (stereo unspecified),-1.88% (inactive)
2,O/N=C(\C[n+]1ccccc1)c1ccc(Br)cc1,13.2% (inactive)
3,O=C(NCc1ccccc1Cl)C1CCCN1S(=O)(=O)c1ccc(F)cc1 (stereo unspecified),-12.5% (inactive)
4,C=C(C)COc1ccc(-c2ncncc2-c2ccc(OC)cc2)c(O)c1,-1.7% (inactive)
5,O=C(Nc1c2c(nc3ccccc13)CCCC2)c1ccccc1Br,13.1% (inactive)
6,CCOc1cc2[nH]c(=S)n(Cc3ccc(C(=O)N4CCN(C)CC4)cc3)c(=O)c2cc1OCC,6.6% (inactive)
7,CCCn1c2ccccc2c2cnn(CC(=O)NCCCN3CCCCC3CC)c(=O)c21 (stereo unspecified),-4.97% (inactive)
8,COc1ccc(O)c(/C=N/N=C/c2cccc([N+](=O)[O-])c2)c1,1.13% (inactive)
9,Cc1cccc(N2Cc3ccccc3C2=NC(=O)c2ccc(Cl)nc2)c1,0% (active)
10,Cc1noc(C)c1C(=O)NCCc1ccc(S(N)(=O)=O)cc1,10.5% (inactive)
11,COc1cccc(NC(=S)N(Cc2ccc(C)cc2)Cc2ccccn2)c1,-9.99% (inactive)
12,Cc1nc(Nc2ccc3c(c2)OCCO3)c2nnn(Cc3ccccc3Cl)c2n1,153% (active)
13,CC(=O)c1cccc(NC(=O)C2CCN(C(=O)c3ccccc3Cl)CC2)c1,-18.7% (inactive)
14,Cc1ccnc(Nc2nc3ccccc3s2)n1,76.8% (active)
15,COC(=O)c1cc(S(=O)(=O)N2CCN(c3cc(C)ccc3C)CC2)c[nH]1,-9.79% (inactive)
16,CN(C)c1ccnc2sc3c(=O)n(Cc4ccccc4)cnc3c12,-12.3% (inactive)
17,COc1cccc(CSc2nc3nc(C)cc(C)n3n2)c1,-3.55% (inactive)
18,Cc1ccc(/C=N/NC(=O)CSc2ccccn2)o1,17.6% (inactive)
19,COc1ccc(C(=O)N(C)CC(O)c2ccccc2)cc1OC1CCN(C(C)=O)CC1 (stereo unspecified),-21% (inactive)
20,Cn1c(COc2ccc(Cl)cc2)nc2ccccc2c1=O,46% (active)
21,O=C(CCS(=O)(=O)c1ccccc1)NC1CCCC1,55.4% (active)
22,Cc1nnc(SCc2nc3ccccc3nc2C)s1,-8.09% (inactive)
23,CC(=O)NS(=O)(=O)c1ccc(NC(=O)C2C3C=CC(C3)C2C(=O)O)cc1 (stereo unspecified),-8.78% (inactive)
24,C=CCSc1nc2ccccc2[nH]1,14.5% (inactive)
